MCF10A rerep: induces DNA re-replication in MCF 10a normal breast cells; MCF 10A DNA re-replication, Hoechst nuclear intensity, 48 h; Potency, µM (doses to about 46.1 µM), inactives show top-dose activity, positive = re-replication, usual class: activators; 2.9% of 350,000 active; further: potency means the concentration at half of the fitted maximal effect; % of control where 0% means no effect; nearly all actives have a fitted effect of over 50% in size
SW480 rerep: DNA re-replication induction in SW480 cells; SW480 DNA re-replication, Hoechst DNA content imaging, 48 h; Potency, µM (doses to about 46.1 µM), for inactives: at the highest dose re-replication activation, usual class: activators; 1.8% of 340,000 active; AID 624297; further: potency means the concentration at half of the fitted maximal effect; % of control where 0% means no effect; nearly all actives have a fitted effect of over 55% in size
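Treated cells incubate 48 hr (37 C, 5% CO2), are stained 40 min with Hoechst, and nuclear fluorescence is enumerated; a rise in nuclei with high DNA signal marks re-replication.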
Gal4-VP16 FLuc: Gal4-VP16 reporter inhibition counter-screen. AID 2546. Drosophila S2 Gal4-VP16 UAS-luciferase, luminescence, 20 h. 3.5% of 310,000 active. Potency, µM (doses to about 53.6 µM), for inactives: at the highest dose activity, negative = inhibition, hits mostly inhibitors;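 further: Gal4-VP16 expression switched on by copper sulfate through the metallothionein promoter; potency means the concentration at half of the fitted maximal effect; on the % scale 0 is the no-effect control and ±100 the full control effect; nearly all actives have a fitted effect of over 50% in size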
Chronic BCR inh: blocks chronic active B-cell receptor signaling | ABC-DLBCL IkBa-CBG/CBR reporter, luminescence ratio, 4 h | Potency, µM (titrated, usually from 46.1 µM), without a hit: at the highest dose activity change, negative = inhibition, usual class: inhibitors | 0.05% of 340,000 active | AID 493014; active means well fitted inhibition curve with a large enough effect in the signal ratio, with a control signal flat, not every such curve was filed as active; inconclusive means small, poorly fitted or top-dose-only effect, or effect the other way, or a change in a side signal; the % refers to the signal ratio;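 further: potency means the concentration at half of the fitted maximal effect; plate controls were basal doxycycline-induced cells for no effect and cells given 10 µM MG132 for full effect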
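Doxycycline induced both beetle luciferases in TMD8 lymphoma cells; IKK-driven degradation limits the IkappaBalpha-fused green signal, while red luminescence normalises for cell number and nonspecific effects. Compounds tested up to 46 uM, 4 hrs.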
RORg inh: ROR gamma (mouse) transcription inhibition. P51450. Drosophila S2 Gal4-RORgamma UAS-luciferase reporter, 20 h. Potency, µM (highest dose often 53.6 µM), without a hit: at the highest dose activity change, negative = inhibition, most hits filed as inhibitors. 5.4% of 310,000 active; further: potency means the concentration at half of the fitted maximal effect; on the % scale 0 is the no-effect control and ±100 the full control effect; nearly all actives have a fitted effect of over 60% in size
Target sequence (P51450 whole entry, looked up, the tested form may be a part): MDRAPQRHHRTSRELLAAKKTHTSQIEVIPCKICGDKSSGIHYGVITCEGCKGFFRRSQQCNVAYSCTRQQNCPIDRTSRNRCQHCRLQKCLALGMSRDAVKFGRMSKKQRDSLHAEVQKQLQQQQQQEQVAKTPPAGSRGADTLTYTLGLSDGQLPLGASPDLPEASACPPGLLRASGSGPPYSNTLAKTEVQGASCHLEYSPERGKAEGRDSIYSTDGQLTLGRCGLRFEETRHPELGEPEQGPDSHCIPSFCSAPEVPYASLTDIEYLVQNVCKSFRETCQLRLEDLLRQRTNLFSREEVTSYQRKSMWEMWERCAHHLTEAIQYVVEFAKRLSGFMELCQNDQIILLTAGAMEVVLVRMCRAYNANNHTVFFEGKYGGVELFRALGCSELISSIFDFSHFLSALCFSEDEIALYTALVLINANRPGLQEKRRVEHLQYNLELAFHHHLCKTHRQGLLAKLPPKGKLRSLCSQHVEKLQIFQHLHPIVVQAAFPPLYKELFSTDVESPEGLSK
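Read-out: Photinus luciferase luminescence; inhibitors lower reporter signal. Insect Schneider cells with Gal4-ROR gamma fusion under metallothionein promoter, UAS reporter; 700 uM final copper sulfate induction, 20 hr, ambient temperature.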
Giardia killer: kills Giardia lamblia; Giardia lamblia trophozoite viability; 0.15% of 340,000 active; activity change, % at 7.66 µM, hits read low; AID 540267; in the data active means activity change below about -80%; inconclusive means between about -30% and that limit;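 further: parasites exposed to compound for two days anaerobically before the ATP read; on the % scale 0 is the no-effect control and ±100 the full control effect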
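Compounds were tested on trophozoites seeded at 100 cells/well and held 48 hrs at 37 deg C anaerobically. An ATP-based luminescent kit measured the remaining live cells.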
Starred values were filed as active, the others as inactive; [ ] = another dose, or the depositor's remark. This is a sample that favours compounds with a hit; in the whole collection about 8.3% have one here. Unless noted, the call rests on the fitted dose curve; in most records, active means well fitted curve in the direction sought with a large enough effect; inconclusive means small, poorly fitted or top-dose-only effect, or another doubt; inactive means no such curve, though single readings can be large; an effect the other way counts as inactive or inconclusive.

What do the screens show for `Cc1cccn2c(=O)c(/C=C(\C#N)C(=O)NC3CCS(=O)(=O)C3)c(N3CC(C)OC(C)C3)nc12` (stereo not drawn)?
MCF10A rerep: 1.8µM*; SW480 rerep: inconclusive; Gal4-VP16 FLuc: 29%; Chronic BCR inh: -11%; RORg inh: 9%; Giardia killer: 17

How did O=S1(=O)N=C(N/N=C/C=C/c2ccccc2)c2ccccc21 do in these assays?
MCF10A rerep: 0%; Gal4-VP16 FLuc: 0.63µM*; Chronic BCR inh: -17%; RORg inh: 0.4µM*; Giardia killer: -1

How did COc1ccc(C2=NC(C)(C)Cc3cc(OC)c(OC)cc32)cc1OC do in these assays?
MCF10A rerep: inconclusive; SW480 rerep: -15%; Gal4-VP16 FLuc: 15%; Chronic BCR inh: inconclusive; RORg inh: -8%[1.91 µM]; Giardia killer: 5

Results for Cc1ccc(Oc2nc3ccccn3c(=O)c2/C=C(\C#N)C(=O)NC2CCS(=O)(=O)C2)cc1 (stereo not drawn) ?
MCF10A rerep: 8.2µM*; SW480 rerep: inconclusive; Gal4-VP16 FLuc: -3%; Chronic BCR inh: 0%; RORg inh: inconclusive; Giardia killer: 15

How did COc1ccc(CC(=S)NCCc2ccccc2)cc1 do in these assays?
MCF10A rerep: 2%; SW480 rerep: 0%; Gal4-VP16 FLuc: -1%; Chronic BCR inh: inconclusive; RORg inh: -43%; Giardia killer: -12

What do the screens show for `O=C(O)COc1ccccc1/C=N/NC(=O)CSc1nnc(SCc2ccccc2)s1`?
MCF10A rerep: -4%; SW480 rerep: 1%; Gal4-VP16 FLuc: -7%; Chronic BCR inh: 2%; RORg inh: 5%; Giardia killer: 12

What do the screens show for `O=S(=O)(c1ccccc1)N1CCC(O)(CSc2ccc(F)cc2)CC1`?
MCF10A rerep: inconclusive; SW480 rerep: -2%; Gal4-VP16 FLuc: -22%; Chronic BCR inh: 2%; RORg inh: 5%; Giardia killer: 9

What do the screens show for `COC(=O)[C@@]1(C)C[C@@H]1[C@@H](NC(=O)[C@@]1(C)C[C@@H]1[C@@H](NC(=O)[C@@]1(C)C[C@@H]1[C@@H](NC(=O)[C@@]1(C)C[C@@H]1[C@@H](NC(=O)OCc1ccccc1)c1ccccc1)c1ccccc1)c1ccccc1)c1ccccc1`?
Gal4-VP16 FLuc: 2%; RORg inh: 7%

What do the screens show for `O=C(c1ccc(CN2CCc3ccccc3C2)cc1)N1CCCCC1`?
MCF10A rerep: 20%; SW480 rerep: -4%; Gal4-VP16 FLuc: 2%; Chronic BCR inh: 0%; RORg inh: 13%; Giardia killer: 6

How did Cc1ccc(SCc2cc(=O)[nH]c(/N=C(\N)Nc3cccc4ccccc34)n2)cc1 do in these assays?
MCF10A rerep: inconclusive; SW480 rerep: -3%; Gal4-VP16 FLuc: -12%; Chronic BCR inh: 0%; RORg inh: 16%; Giardia killer: -12

How did Cc1cccc(C(=O)Nc2nnc(C3=COCCO3)o2)c1 do in these assays?
MCF10A rerep: -3%; SW480 rerep: -8%; Gal4-VP16 FLuc: 1µM*; Chronic BCR inh: inconclusive; RORg inh: 0.5µM*; Giardia killer: 11

How did O=C(Nc1ccc(N2CCN(C(=O)c3ccccc3)CC2)cc1)c1ccc([N+](=O)[O-])o1 do in these assays?
MCF10A rerep: inconclusive; SW480 rerep: -15%; Gal4-VP16 FLuc: -2%; Chronic BCR inh: inconclusive; RORg inh: 24%; Giardia killer: -100*

How did C(=Cc1c[nH]c2ccccc12)c1ccc2ccccc2n1 do in these assays?
MCF10A rerep: 0.92µM*; SW480 rerep: inconclusive; Giardia killer: -10

Results for Cc1ccc(NC(=O)c2nc[nH]c2C(=O)NCCN(CCNC(=O)c2[nH]cnc2C(=O)Nc2ccc(C)cc2)CCNC(=O)c2[nH]cnc2C(=O)Nc2ccc(C)cc2)cc1 ?
MCF10A rerep: -7%; SW480 rerep: -30%; Chronic BCR inh: 6%; Giardia killer: inconclusive

How did C=CCn1c(SC(C)C(=O)c2c(N)n(C)c(=O)n(C)c2=O)nnc1-c1ccoc1C (stereo not drawn) do in these assays?
MCF10A rerep: -11%; SW480 rerep: 2%; Chronic BCR inh: -2%; Giardia killer: -12

Results for COC(=O)c1ccc(CSc2nnc(CS(=O)Cc3ccc(Br)cc3)n2-c2ccccc2)cc1 (stereo not drawn) ?
MCF10A rerep: inconclusive; SW480 rerep: inconclusive; Gal4-VP16 FLuc: -11%; Chronic BCR inh: inconclusive; RORg inh: inconclusive; Giardia killer: 11

How did Cc1ccc(Cl)cc1N1CCN(S(=O)(=O)c2ccc3[nH]c(=O)ccc3c2)CC1 do in these assays?
MCF10A rerep: 23µM*; SW480 rerep: 1%; Gal4-VP16 FLuc: 2%; Chronic BCR inh: -7%; RORg inh: -28%; Giardia killer: -19

How did CCOc1cccc(-c2c(C(=O)N/N=C/c3ccc(C)s3)nnn2-c2nonc2N)c1 do in these assays?
MCF10A rerep: 2%; SW480 rerep: -9%; Gal4-VP16 FLuc: 4µM*; Chronic BCR inh: inconclusive; RORg inh: 2.5µM*; Giardia killer: -3

How did O=C(O)COc1ccccc1/C=N/NC(=O)/C(=C\c1ccc2c(c1)OCO2)NC(=O)c1ccccc1 do in these assays?
MCF10A rerep: 18µM*; SW480 rerep: 5%; Gal4-VP16 FLuc: 0%; Chronic BCR inh: -2%; RORg inh: 8%; Giardia killer: 1

Results for NC(=O)C1CCCN(C(=O)CCCNC(=O)c2ccc(Cl)cc2)C1 (stereo not drawn) ?
MCF10A rerep: 1%; SW480 rerep: -3%; Gal4-VP16 FLuc: 3%; Chronic BCR inh: 3%; RORg inh: -7%; Giardia killer: 11

Results for S=c1[nH]cc(Cc2ccccc2)s1 ?
MCF10A rerep: -1%; SW480 rerep: -6%; Gal4-VP16 FLuc: inconclusive; Chronic BCR inh: -3%; RORg inh: 13µM*; Giardia killer: 0

What do the screens show for `COc1ccc(C(=O)N2CCCC(c3nc(-c4ccc(OC)c(OC)c4)no3)C2)c(OC)c1` (stereo not drawn)?
MCF10A rerep: 10%; SW480 rerep: 4%; Gal4-VP16 FLuc: 2%; Chronic BCR inh: 3%; RORg inh: 35%; Giardia killer: -10

How did CC(C)(C)c1ccc(CSc2nnc(-c3ccccn3)n2Cc2ccco2)cc1 do in these assays?
MCF10A rerep: 16µM*; SW480 rerep: inconclusive; Gal4-VP16 FLuc: 7.1µM*; Chronic BCR inh: inconclusive; RORg inh: inconclusive; Giardia killer: 7

What do the screens show for `C=CCn1c(NC(=O)c2ccccc2Cl)c(C#N)c2nc3ccccc3nc21`?
MCF10A rerep: 16µM*; SW480 rerep: 18µM*; Gal4-VP16 FLuc: inconclusive; Chronic BCR inh: inconclusive; RORg inh: inconclusive; Giardia killer: -20

What do the screens show for `COc1ccc(C(=O)Nn2c(SCC(=O)NCc3ccccc3)nc3ccccc3c2=O)cc1`?
MCF10A rerep: 70%[0.0737 µM]; SW480 rerep: 1%; Gal4-VP16 FLuc: 3%; Chronic BCR inh: inconclusive; RORg inh: 10µM*; Giardia killer: -5

What do the screens show for `CCc1ccc(CN(C)Cc2nc(Cc3ccc(OC)c(OC)c3)no2)nc1`?
MCF10A rerep: 0%; SW480 rerep: -13%; Gal4-VP16 FLuc: -5%; Chronic BCR inh: -12%; RORg inh: 10µM*; Giardia killer: -2

What do the screens show for `COc1ccc(C(=O)NC2CCCc3c2cnn3-c2ccccc2F)o1` (stereo not drawn)?
MCF10A rerep: inconclusive; SW480 rerep: -7%; Gal4-VP16 FLuc: -25%; Chronic BCR inh: 1%; RORg inh: inconclusive; Giardia killer: -19

Assay outcomes (PubChem)
